Measurements: PubChem BioAssay (NCI)
This is part of a sample that, as a whole, favours compounds with a hit. Of some 83,000 tested, about 20% had one in any assay.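 Note: values are percent growth. 100 is the growth of untreated cells, values between 100 and 0 indicate rising inhibition; between -100 and 0 indicates cell death.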 Unmarked numbers belong to inactive results. Activity calls are given as the source filed them. How the source made its calls: active means growth percent below 10; inactive means the rest.

How the values were obtained:
Test in all cases: NCI-60 one-dose screen, 48 h (100 = growth as untreated, 0 = no growth, -100 = all killed)
Settings in all cases: 10 µM unless noted
SR leukemia = test system: SR leukemia
RPMI-8226 leukemia = test system: RPMI-8226 leukemia
OVCAR-8 ovarian = test system: OVCAR-8 ovarian
OVCAR-5 ovarian = test system: OVCAR-5 ovarian
OVCAR-4 ovarian = test system: OVCAR-4 ovarian
SK-OV-3 ovarian = test system: SK-OV-3 ovarian
IGROV1 ovarian = test system: IGROV1 ovarian
OVCAR-3 ovarian = test system: OVCAR-3 ovarian
HS 578T breast = test system: HS 578T breast
NCI/ADR-RES ovarian = test system: NCI/ADR-RES ovarian

| Compound | growth (SR leukemia) | growth (RPMI-8226 leukemia) | growth (OVCAR-8 ovarian) | growth (OVCAR-5 ovarian) | growth (OVCAR-4 ovarian) | growth (SK-OV-3 ovarian) | growth (IGROV1 ovarian) | growth (OVCAR-3 ovarian) | growth (HS 578T breast) | growth (NCI/ADR-RES ovarian) |
| --- | --- | --- | --- | --- | --- | --- | --- | --- | --- | --- |
| C=CC[N+]1(CC)CCN=C1CCCCCCCCCCCCCCCCC (stereo not given) | -64.7% (active) | -54.7% (active) | -95.2% (active) | -97.5% (active) | -72.2% (active) | -78.9% (active) | -86% (active) | -94.1% (active) | -41.3% (active) | -21.6% (active) |
| O=[N+]([O-])c1cccc(-c2nc3sccn3c2-c2ccnc(NCCCNS(=O)(=O)c3ccc(F)cc3)n2)c1 | 9.01% (active) | -29.7% (active) | 3.44% (active) | 59.1% | -5.32% (active) | 37.1% | 5.03% (active) | 4.12% (active) | 22.2% | -15.5% (active) |
| COc1ccc(/C=c2/c(=O)[nH]c3nc4sc(C)c(C)c4c(=O)n23)cc1 | 53.9% | 82.9% | 77.8% | 105% | 81.8% | 102% | 97.8% | 101% | 99.6% | 79.3% |
| CCCCCn1cnc2c(=S)nc[nH]c21 | 112% | 81.9% | 118% | 121% | 86.5% | 98.7% | 116% | 124% | 101% | 113% |
| C=CC[N+]1(CCO)CCN=C1CCCCCCCCCCCCC (stereo not given) | -39.7% (active) | -39.5% (active) | -74.3% (active) | -94.9% (active) | -25.9% (active) | -48.6% (active) | -82% (active) | -84.4% (active) | -36.5% (active) | -62% (active) |
| Cc1cc2cc3cc(C)c(N(C)C)cc3[n+](C)c2cc1N(C)C | 76.9% | 4.78% (active) | 23.4% | 63.4% | 38.5% | 20.2% | -3.39% (active) | -7.45% (active) | 33.1% | 78.4% |
| COc1cccc(-c2cn3c(ccc4ccccc43)n2)c1 | 31.9% | 31.8% | 45.7% | 52.7% | 61.6% | 45.7% | 41.2% | 16.7% | 21.6% | 15% |
| COCCOC(=O)C1=C(C)NC(=S)NC1c1ccc2c(c1)OCO2 (stereo not given) | 95.5% | 105% | 102% | 109% | 103% | 103% | 105% | 111% | 104% | 103% |
| CC(C)[C@@H]1CC[C@]2(C(=O)NCCCCN=C(N)N)CC[C@]3(C)[C@H](CC[C@@H]4[C@@]5(C)CCC(=O)C(C)(C)[C@@H]5CC[C@]43C)[C@@H]12 | 33.6% | 36.3% | 70.2% | 97.4% | 84.3% | 91.7% | 25.6% | 55.4% | 73% | 101% |
| CCOC(=O)CC(C)=N | 120% | 113% | 108% | 107% | 100% | 111% | 132% | 112% | 107% | 112% |
| Cc1ccc(Nc2c(C(N)=O)cnc3ccc(-c4csc(N)n4)cc23)cc1 | 94.8% | 100% | 101% | 99.6% | 87% | 108% | 89.3% | 108% | 92.9% | 96.4% |
| CC1CN(C(C)C)C(=S)N(c2ccccc2)C1=O (stereo not given) | 108% | 120% | 97.6% | 90.7% | 112% | 106% | 81.5% | 99.4% | 98% | 92.7% |
| c1ccc(Sc2ncnc3ccccc23)cc1 | 25.5% | 20.9% | 82.1% | 98.4% | 76% | 112% | 77.9% | 71.2% | 77.9% | 83.5% |
| C=C1CC[C@@H]2[C@](C)(COC(C)=O)[C@H](OC(C)=O)CC[C@@]2(C)[C@@H]1CC(NCc1ccc(F)cc1)C1=CCOC1=O (stereo not given in full) | 7.69% (active) | 1.27% (active) | 18.6% | 99% | 30.9% | 94.3% | 48.3% | 23.7% | 72.5% | 28.3% |
| Cn1c(=O)c2[nH]c(C(O)C(O)C(O)C(O)CO)nc2n(C)c1=O (stereo not given) | 105% | 110% | 108% | 101% | 116% | 99.8% | 106% | 109% | 107% | 100% |
| COc1ccccc1N1CCN(CCn2c(=O)c3c(c4ccccc4n3C)n(C)c2=O)CC1 | 78% | 109% | 85% | 111% | 114% | 93.6% | 104% | 103% | 98.5% | 100% |
| CCOC(=O)C(C#N)C1CCCCC1 (stereo not given) | 84.3% | 99.1% | 103% | 99.8% | 118% | 109% | 101% | 96.9% | 122% | 98.5% |
| COc1ccc2nc3cc(Cl)ccc3c(N3CCN(c4nccc(NCc5ccccc5)n4)CC3)c2c1 | 20.9% | 63.2% | 71.4% | 106% | 67.3% | 98.1% | 92% | 63.3% | 83.3% | 78.5% |
| COc1ccc(S(=O)(=O)NCCCNc2nccc(-c3c(-c4cccc(N)c4)nc4sccn34)n2)cc1 | 86.4% | 84% | 93.5% | 134% | 97.1% | 112% | 87.1% | 94.5% | 93.9% | 94.7% |
| OC(c1cccc(C(F)(F)F)c1)c1cnccc1NC1CCCCCC1 (stereo not given) | -14.7% (active) | -30.1% (active) | 58.2% | 79.8% | 52.7% | 71.4% | 44.2% | 57.5% | 64.4% | 39.2% |
| CCCCCCCCCCCCCCCC(=O)OCC1OC(n2cnc3c(=S)nc(N)[nH]c32)C(OC(=O)CCCCCCCCCCCCCCC)C1OC(=O)CCCCCCCCCCCCCCC (stereo not given) | 11.4% | 30.1% | 55.8% | 52.1% | 78.3% | 20.8% | 77.1% | 50% | 119% | 39.4% |
| O=C1/C(=C\c2cn(C(=O)c3ccc(Cl)cc3)c3ccccc23)c2ccccc2N1c1c(Cl)cccc1Cl | 99.6% | 101% | 113% | 94.3% | 99.5% | 116% | 99.2% | 116% | 107% | 99.7% |
| Clc1cccc(Nc2nc(Nc3cnc4ccccc4c3)c3[nH]cnc3n2)c1 | 80.8% | 78.3% | 75.6% | 89.3% | 93.9% | 71.2% | 62.3% | 73.6% | 65.6% | 87.2% |
| COc1ccc(Cl)cc1Nc1nc(C(F)(F)F)ccc1C(=O)N/N=C/c1cccnc1 | 25.1% | 32.5% | 42% | 57% | 29.7% | 53.9% | 40.3% | 29.3% | 59.6% | 41.8% |
| CSc1[nH]c2ncnc(N)c2c1C#N | 99.5% | 106% | 115% | 87.4% | 94.2% | 92.7% | 92.4% | 125% | 130% | 86.1% |
| CCOC(=O)c1cnc2ccc(Br)cc2c1Nc1cccc(S(=O)(=O)NC)c1 | 124% | 110% | 101% | 100% | 82.4% | 96.2% | 89.5% | 104% | 95.8% | 80.4% |
| CCOC(=O)c1ccc2c(c1)nc(/C=C/c1ccc(Cl)cc1)n2-c1cc(C(C)(C)C)[nH]n1 | 52.2% | 52.3% | 38.5% | 110% | 38.3% | 43.3% | 15.4% | 22.2% | 51.3% | 68% |
